Reference: PubChem BioAssay AID1159580 (chemical genetic matrix, 2015)
Hit rate of the full screen: of about 5,500 compounds, about 2,000 (36%) were called active. Inconclusive results (about 18%) are left out. No stated cut-off is given here; in the data, active means normalized growth mostly below about 0.91 (no sharp cut-off); inconclusive means no clear call, values can overlap the other calls; inactive means mostly above about 0.92. The list shows a part of the results.

Assay: chemical genetic growth profiling, strain panel (AID 1159580);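 further: tested at 20 µM; growth read once vehicle control cultures reached saturation at 30 °C; 1 = growth at the plate median or of vehicle wells; lower values mean less growth of the strain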
Details: S. cerevisiae deletion strains, growth OD

Measured: normalized growth

COc1cc2c(cc1-c1coc3c4c(c(OC)cc3c1=O)OC(C)(C)C=C4)OCO2
inactive: locus YAL013W, strain DEP1, active compounds read low 0.934 | locus YAL021C, strain ccr4, active compounds read low 0.993 | locus YAL026C, strain drs2, active compounds read low 1.03 | locus YAL030W, strain snc1, active compounds read low 1.03 | locus YBL061C, strain skt5, active compounds read low 1.02 | locus YBR009C, strain hhf1, active compounds read low 0.95 | locus YBR021W, strain FUR4, active compounds read low 1.05 | locus YBR023C, strain chs3, active compounds read low 0.971 | locus YBR171W, strain sec66, active compounds read low 1.03 | locus YBR229C, strain ROT2, active compounds read low 0.994 | locus YBR231C, strain swc5, active compounds read low 1.04 | locus YBR279W, strain paf1, active compounds read low 0.985 | locus YCL011C, strain gbp2, active compounds read low 1 | locus YCL016C, strain dcc1, active compounds read low 0.982 | locus YCL029C, strain bik1, active compounds read low 0.985 | locus YCL061C, strain MRC1, active compounds read low 1.01 | locus YCL069W, strain vba3, active compounds read low 1.05 | locus YCR088W, strain abp1, active compounds read low 1.05 | locus YDL005C, strain med2, active compounds read low 1.04 | locus YDL035C, strain GPR1, active compounds read low 0.998 | locus YDL040C, strain nat1, active compounds read low 1.02 | locus YDL074C, strain BRE1, active compounds read low 0.902 | locus YDL101C, strain DUN1, active compounds read low 0.95 | locus YDL134C, strain PPH21, active compounds read low 0.907 | locus YDL185W, strain tfp1, active compounds read low 1.01 | locus YDL192W, strain arf1, active compounds read low 0.966 | locus YDR001C, strain nth1, active compounds read low 1.04 | locus YDR069C, strain doa4, active compounds read low 1.04 | locus YDR101C, strain arx1, active compounds read low 1 | locus YDR159W, strain sac3, active compounds read low 0.981 | locus YDR162C, strain NBP2, active compounds read low 0.884 | locus YDR297W, strain sur2, active compounds read low 1.02 | locus YDR318W, strain mcm21, active compounds read low 0.964 | locus YDR334W, strain swr1, active compounds read low 1.04 | locus YDR335W, strain msn5, active compounds read low 1.03 | locus YDR388W, active compounds read low 0.986 | locus YDR502C, strain sam2, active compounds read low 0.97 | locus YEL003W, strain gim4, active compounds read low 1.02 | locus YEL037C, strain rad23, active compounds read low 1.04 | locus YEL061C, strain CIN8 (second series), active compounds read low 1.04 | locus YER015W, strain faa2, active compounds read low 0.991 | locus YER016W, strain bim1, active compounds read low 1.03 | locus YER110C, active compounds read low 0.994 | locus YER111C, strain swi4, active compounds read low 0.994 | locus YER155C, strain BEM2 (second series), active compounds read low 0.926 | locus YER155C, strain BEM2, active compounds read low 0.988 | locus YER167W, strain BCK2, active compounds read low 1.01 | locus YFR010W, strain ubp6, active compounds read low 1.07 | locus YGL078C, strain dbp3, active compounds read low 0.983 | locus YGL086W, strain mad1, active compounds read low 0.959 | locus YGL167C, strain pmr1, active compounds read low 1.02 | locus YGL173C, strain kem1, active compounds read low 1 | locus YGL227W, strain vid30, active compounds read low 1.08 | locus YGL240W, strain doc1, active compounds read low 0.984 | locus YGL248W, strain PDE1, active compounds read low 0.929 | locus YGL253W, strain hxk2, active compounds read low 1.01 | locus YGR135W, strain pre9, active compounds read low 0.916 | locus YGR252W, strain gcn5, active compounds read low 0.863 | locus YHR013C, strain ard1, active compounds read low 0.991 | locus YHR027C, strain rpn1, active compounds read low 1.03 | locus YHR030C, strain SLT2, active compounds read low 0.968 | locus YHR079C, strain IRE1 (second series), active compounds read low 0.995 | locus YHR094C, strain hxt1, active compounds read low 1 | locus YHR129C, strain ARP1, active compounds read low 0.959 | locus YHR142W, strain chs7, active compounds read low 0.976 | locus YHR200W, strain rpn10, active compounds read low 0.957 | locus YIL066C, strain RNR3, active compounds read low 0.991 | locus YIL073C, strain SPO22, active compounds read low 0.919 | locus YIL125W, strain kgd1, active compounds read low 0.982 | locus YIR030C, strain dcg1, active compounds read low 1 | locus YJL092W, strain hpr5, active compounds read low 1.04 | locus YJL095W, strain BCK1 (second series), active compounds read low 0.974 | locus YJL095W, strain BCK1, active compounds read low 0.809 | locus YJL115W, strain asf1, active compounds read low 1.04 | locus YJL129C, strain trk1, active compounds read low 1.03 | locus YJL134W, strain LCB3, active compounds read low 1 | locus YJL154C, strain vps35, active compounds read low 1.04 | locus YJL164C, strain tpk1, active compounds read low 0.968 | locus YJL166W, strain qcr8, active compounds read low 0.933 | locus YJL168C, strain set2, active compounds read low 0.985 | locus YJL187C, strain SWE1 (second series), active compounds read low 0.938 | locus YKL009W, strain mrt4, active compounds read low 1.01 | locus YKL068W, active compounds read low 1 | locus YKL085W, strain MDH1 (second series), active compounds read low 1 | locus YKL085W, strain MDH1, active compounds read low 1 | locus YKL160W, strain elf1, active compounds read low 0.927 | locus YKR001C, strain vps1, active compounds read low 0.937 | locus YKR026C, strain gcn3, active compounds read low 1.06 | locus YKR091W, strain srl3, active compounds read low 1.02 | locus YLL001W, strain dnm1, active compounds read low 1.01 | locus YLL026W, active compounds read low 1.04 | locus YLL041C, strain sdh2, active compounds read low 1.03 | locus YLR027C, strain aat2, active compounds read low 0.992 | locus YLR039C, strain RIC1, active compounds read low 0.788 | locus YLR058C, strain SHM2, active compounds read low 0.984 | locus YLR102C, strain apc9, active compounds read low 0.997 | locus YLR221C, strain rsa3, active compounds read low 1.01 | locus YLR258W, strain gsy2, active compounds read low 0.978 | locus YLR268W, strain sec22, active compounds read low 0.998 | locus YLR320W, strain mms22, active compounds read low 0.912 | locus YLR342W, strain FKS1 (second series), active compounds read low 0.936 | locus YLR342W, strain FKS1, active compounds read low 0.968 | locus YLR357W, strain rsc2, active compounds read low 1.12 | locus YLR370C, strain arc18, active compounds read low 0.973 | locus YLR371W, strain rom2, active compounds read low 1.02 | locus YLR384C, strain iki3, active compounds read low 1.03 | locus YML016C, strain PPZ1, active compounds read low 0.987 | locus YML032C, strain rad52, active compounds read low 0.963 | locus YML120C, strain ndi1, active compounds read low 0.971 | locus YML124C, strain tub3, active compounds read low 1 | locus YMR058W, strain fet3, active compounds read low 1 | locus YMR078C, strain ctf18, active compounds read low 0.986 | locus YMR125W, strain sto1, active compounds read low 1.01 | locus YMR129W, active compounds read low 1.03 | locus YMR205C, strain PFK2, active compounds read low 0.919 | locus YMR223W, strain ubp8, active compounds read low 0.928 | locus YMR231W, strain pep5, active compounds read low 1.01 | locus YMR307W, strain GAS1, active compounds read low 0.685 | locus YNL067W, strain RPL9B, active compounds read low 0.956 | locus YNL209W, strain ssb2, active compounds read low 1 | locus YNL248C, strain rpa49, active compounds read low 1.1 | locus YNL250W, strain rad50, active compounds read low 0.972 | locus YNL271C, strain bni1, active compounds read low 0.991 | locus YNL298W, strain CLA4, active compounds read low 0.953 | locus YNL307C, strain MCK1, active compounds read low 0.907 | locus YNL322C, strain KRE1 (second series), active compounds read low 1.04 | locus YNR049C, strain mso1, active compounds read low 1.03 | locus YNR052C, strain pop2, active compounds read low 0.944 | locus YOL006C, strain TOP1, active compounds read low 0.842 | locus YOL012C, strain htz1 0.696 | locus YOL147C, strain pex11, active compounds read low 0.996 | locus YOR001W, strain rrp6, active compounds read low 1.02 | locus YOR061W, strain CKA2, active compounds read low 1.02 | locus YOR069W, strain VPS5, active compounds read low 0.973 | locus YOR070C, strain gyp1, active compounds read low 0.992 | locus YOR080W, strain dia2, active compounds read low 1.04 | locus YOR083W, strain WHI5, active compounds read low 0.959 | locus YOR106W, strain vam3, active compounds read low 0.996 | locus YOR136W, strain idh2, active compounds read low 0.98 | locus YOR144C, strain elg1, active compounds read low 0.993 | locus YOR184W, strain ser1, active compounds read low 0.904 | locus YOR265W, strain rbl2, active compounds read low 1.01 | locus YOR270C, strain vph1, active compounds read low 0.871 | locus YOR290C, strain snf2, active compounds read low 0.948 | locus YOR316C, strain cot1, active compounds read low 0.985 | locus YPL078C, strain atp4, active compounds read low 0.95 | locus YPL106C, strain sse1, active compounds read low 1.05 | locus YPL240C, strain hsp82, active compounds read low 1.04 | locus YPR119W, strain clb2, active compounds read low 0.995 | locus YPR141C, strain kar3, active compounds read low 0.999 | locus YPR163C, strain tif3, active compounds read low 0.986 | locus YPR167C, strain met16, active compounds read low 0.972 | strain wtn01, active compounds read low 0.989
active: locus YDR137W, strain rgp1, active compounds read low 0.654 | locus YDR195W, strain ref2 1.18 [resistant] | locus YDR392W, strain spt3, active compounds read low 0.295 | locus YLR262C, strain YPT6 (second series), active compounds read low 0.681 | locus YLR418C, strain cdc73, active compounds read low 0.798 | locus YNL071W, strain lat1, active compounds read low 0.799 | locus YNL233W, strain BNI4, active compounds read low 0.868 | locus YPL051W, strain arl3, active compounds read low 0.895
